The values below come from PubChem BioAssay AID1415 (NMMLSC, 2008).

SMILES strings stand for the structures. About 710 (0.32%) of roughly 220,000 compounds were called active. The full list was thinned out, with actives kept by preference. Values without a mark were called inactive. No stated cut-off is given here; in the data, active means binding response below about 49% or above about 150%; inactive means in between.

This assay deals with Guanine nucleotide-binding protein G(o) subunit alpha (Homo sapiens) (UniProt P09471). The assay is described as follows: RGS4-Galphao interaction inhibitors and enhancers – biochemical, multiplexed bead flow cytometry, primary screen (AID 1415).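 Further: fluorescent Galphao activated with aluminum fluoride binding bead-coupled RGS4.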 Conditions: at 10 µM, actives lie on both sides.
Sequence of Guanine nucleotide-binding protein G(o) subunit alpha (Homo sapiens) (P09471 whole entry, looked up): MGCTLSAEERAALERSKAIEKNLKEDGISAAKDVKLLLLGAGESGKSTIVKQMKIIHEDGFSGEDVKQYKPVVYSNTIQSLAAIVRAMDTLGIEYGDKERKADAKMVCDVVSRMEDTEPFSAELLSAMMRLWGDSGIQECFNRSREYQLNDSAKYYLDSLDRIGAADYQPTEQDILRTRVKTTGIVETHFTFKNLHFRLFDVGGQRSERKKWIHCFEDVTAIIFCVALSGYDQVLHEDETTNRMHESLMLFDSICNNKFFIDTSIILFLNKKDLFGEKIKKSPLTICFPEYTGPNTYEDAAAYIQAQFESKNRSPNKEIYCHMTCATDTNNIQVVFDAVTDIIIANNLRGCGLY
With `O=C(CN(C(=O)c1csnn1)c1cccc(F)c1)NCc1ccc(F)cc1`, the binding response (% of control) is 97.4%. Regarding `COc1ccccc1C(=O)n1nc(-c2ccccc2)nc1N`, the binding response (% of control) is 98.8%. In the case of `CC(=O)c1ccc(S(=O)(=O)N2CCN(C(=O)/C=C/c3ccc4ccccc4n3)CC2)cc1`, the binding response (% of control) was 84%.

As to `CC(=O)c1cc(-c2ccccc2)n(CC(=O)NC2CCCCC2)c1C`, the binding response (% of control) was 94.2%.

Take `COc1ccc(CCNS(=O)(=O)c2cccc3cccnc23)cc1OC`: the binding response (% of control) is 97.9%. On to `C/C=C\C=C\C(=O)N1CC2(CC(c3cccc(NC(=O)/C(C)=C\C)c3)=NO2)C[C@H]1C(N)=O` (stereo not given in full), for which the binding response (% of control) is 103%. In the case of `Cc1ccc(N(CC(O)CN2CCCC2)S(=O)(=O)c2ccccc2)cc1` (stereo not given) it was 101%; in that of `Cc1ccc(Cn2c(SCC(=O)N/N=C/c3ccccc3OCC(=O)O)nc3ccccc32)cc1`, 98.8%; in that of `COC(=O)c1ccccc1OCC(=O)N1CCN(c2ccc(Cl)cc2)CC1`, 349% [activator] (active). Under `Cc1ccc(NC(=O)Nc2cccc(C(F)(F)F)c2)nc1` stands 99.7%; under `C=C(C)C(=O)Nc1cccc(C2=NOC3(C2)C[C@H](C(N)=O)N(C(=O)C(c2ccccc2)c2ccccc2)C3)c1` (stereo not given in full), 100%; under `Cc1ccc(C(=O)Nc2nc(N)n(-c3ccccc3)n2)cc1`, 103%.

`CC(=O)NC1C(OCc2ccccc2)OC(COC(C)=O)C(OC(C)=O)C1OC(C)=O` (stereo not given): the binding response (% of control) was 101%.

As for `Oc1ccc2ccccc2c1N=Nc1nccs1`, the binding response (% of control) is 99.9%. In the case of `Cc1ccc(Cn2ccc(NC(=O)c3cc(C(C)C)on3)n2)cc1` it was 49% (active). In the case of `Cc1ccc(Cn2ccc(NC(=O)C3C4CCC(C4)C3C(=O)O)n2)cc1` (stereo not given) it was 103%. On to `O=C(NC1CCCCC1)c1ccc(CNc2c(N3CCOCC3)c(=O)c2=O)cc1`, for which the binding response (% of control) is 102%. In the case of `COc1cc(/C=C/C(=O)N2c3ccccc3Sc3ccc(C(F)(F)F)cc32)cc(OC)c1OC` it was 103%; in that of `O=C(Nc1cc(Cl)cc(Cl)c1)C(NCCCO)c1ccccc1` (stereo not given), 102%; in that of `COc1ccccc1NC(=O)CCCc1c[nH]c2ccccc12`, 440% [activator] (active). For `C#CCOCCOCCOCCNc1nc(N2CCN(C(=O)[C@H](C(C)C)n3cc(CCO)nn3)CC2)nc(N2CCN(C(=O)[C@H]([C@@H](C)CC)n3cc(CCCN=C(N)N)nn3)CC2)n1`, the binding response (% of control) was 101%.

Turning to `COc1ccc(/C=C/C(=O)Nc2ccc(C34CC5CC(CC(O)(C5)C3)C4)cc2)cc1OC`, the binding response (% of control) is 102%. In the case of `Nc1ccccc1Sc1cc(Cl)nnc1Cl`, the binding response (% of control) is 97.6%. In the case of `CCCCOC(=O)Cn1c(=O)n(CC(=O)OCCCC)c2cc(C)ccc21` it was 103%; in that of `Cn1ccc(NC(=O)Nc2ccc(Cl)cc2)n1`, 101%.
